# About 13,000 (27%) of roughly 48,000 compounds showed an effect of 50% or more. Some of the results follow.
# Tested on: Wolbachia pipientis
# Test: Anti-Wolbachia Cell-Based Screen
# Type: functional
# Parameters: scale not given: in the data most compounds retested in dose-response had high values
# Conditions: 5 µM
row,SMILES,Percent Effect [%]
1,COc1cccc(S(=O)(=O)CCNC2CCc3ncnn3C2)c1 (stereo unspecified),109.9
2,O=C(O)C(F)(F)F.O=C(c1ccsc1)N1CCO[C@@H]2CN(Cc3ccccn3)CC[C@@H]2C1,3.038
3,Cc1nc(CN(C)C2CCN(Cc3cccc(F)c3)C2)no1 (stereo unspecified),130.9
4,CN1CCC(N(C)C(=O)CCc2ccc(F)c(F)c2)C1=O (stereo unspecified),2.381
5,Cc1ccc2cc(C3(O)CCN(C(=O)[C@@H]4CCCCN4)CC3)ccc2n1,-9.232
6,CN(Cc1cn2c(n1)CN(C1CCOC1)CC2)Cc1ccco1.O=C(O)C(F)(F)F.O=C(O)C(F)(F)F (stereo unspecified),-12.79
7,CN(C)S(=O)(=O)CCCOc1cccc(-n2ccnc2)c1,-3.335
8,CCOc1ccccc1CCNC(=O)NCC(O)c1ccsc1 (stereo unspecified),-9.165
9,Clc1ccc(-c2c[nH]c([C@@H]3COCCN3)n2)cc1,-8.999
10,CS(=O)(=O)N1CCCC(Cc2ccnc3ccncc23)CC1 (stereo unspecified),72.88
11,CC(NC(N)=O)C(=O)Nc1ccc(OCc2cccc(F)c2)c(F)c1 (stereo unspecified),-7.991
12,Cc1nc(CNC(=O)NCC(O)c2cccc(Cl)c2)cs1 (stereo unspecified),-14.28
13,O=C(O)C(F)(F)F.O=C(c1cscn1)N1CCO[C@H]2[C@@H](Oc3ccccn3)CC[C@@H]21,-13.1
14,CN(Cc1cc(C2CC2)[nH]n1)C(=O)c1ccccc1C1CCNC1 (stereo unspecified),6.983
15,CC(=O)N1CCC(c2nn(C)c(=O)n2-c2ccccc2)CC1,-1.019
16,COc1ccccc1CC(=O)NC(CC(=O)O)c1ccc(C)cc1 (stereo unspecified),-6.3
17,CCC1CN(C(=O)c2ccc(=O)[nH]c2)CCC(=O)N1Cc1ccccc1 (stereo unspecified),-17.04
18,O=C(O)c1cc(-n2cc3c(n2)CCC3)cc(S(=O)(=O)NC2CCCC2)c1,-14.64
19,Cc1sc(Br)cc1S(=O)(=O)NCCCN.Cl,-10.31
20,Cn1ccnc1C(O)(CCNCc1ccc(Cl)o1)C(F)(F)F (stereo unspecified),-7.652
21,Cc1ccc(CNC(=O)NC(C)CCS(C)(=O)=O)cc1F (stereo unspecified),-1.224
22,O=C(NC1CC1)c1ccnc(N2CCOC(c3ccc(Cl)c(Cl)c3)C2)c1 (stereo unspecified),-23.24
23,CC1(C)OC(=O)N(CCCC(=O)c2ccc(F)cc2)C1=O,116.7
24,Cc1cnc(NC(=O)NCCOc2ncccc2Cl)s1,12.43
25,CN1CCN2CCN(C(=O)c3cnn4cc(CCO)cnc34)CC2C1 (stereo unspecified),-3.17
26,COCCn1cc(C(=O)NC2CCS(=O)(=O)C2)c2ccccc2c1=O (stereo unspecified),102

row,SMILES,Percent Effect [%]
1,COCCC(=O)N1C[C@@H](O)[C@H](N2CCN(c3ccccc3)CC2)C1,133.4
2,Cc1ccc(CN(C)C(=O)CN2CCc3ccccc3C2)o1,87.7
3,Cc1nnc(N2C[C@H](Oc3ccccn3)[C@H]3OCCC[C@H]32)s1.O=C(O)C(F)(F)F.O=C(O)C(F)(F)F,-4.759
4,O=C(NCCn1cnc(C2CCCC2)cc1=O)c1ccc(=O)[nH]n1,-1.303
5,CN(CCO)Cc1nnc(C2CCN(C[C@H]3[C@@H]4CNC[C@@H]43)CC2)n1C,-4.687
6,CC(C)c1ncc2c(n1)CN(Cc1cccc3c1OCCO3)CC2,21.53
7,CCS(=O)(=O)N1CCOC2(CCCN(c3ccc(C)nn3)C2)C1.O=C(O)C(F)(F)F (stereo unspecified),0.7716
8,O=c1[nH]cnc2c1CCN(S(=O)(=O)c1ccc(Cl)cc1)C2,81.06
9,O=C(C1CC1)N1CC[C@H](c2nnc(Cc3c[nH]c4ccccc34)o2)C1,-9.274
10,Cc1cc(C)n(CC2CCCCN2CC(=O)Nc2cccnc2)n1 (stereo unspecified),-5.388
11,CCc1cc(NC2CCN(Cc3ccccc3F)CC2)n2nccc2n1,21.54
12,O=C(CCn1cccn1)N1C[C@@H]2CC[C@H](C1)N(Cc1ccccn1)C2=O,2.815
13,CN(Cc1ccccc1)c1ccc(C(F)(F)F)cn1,3.007
14,CCc1nc(CN2CCCN(C(=O)c3cn[nH]c3C)CC2)cs1,4.84
15,CCN1C[C@H]2CCN(c3ncccn3)CC[C@H]2S1(=O)=O,3.931
16,CCC(C)(C)n1nnnc1C(c1cccs1)N1CCCCC1 (stereo unspecified),117.5
17,CN(C)S(=O)(=O)c1ccc(CNC(=O)c2cn3c(n2)CNCC3)cc1,-2.346
18,CCOc1cccc(CCNC(=O)NC2CCc3[nH]ncc3C2)n1 (stereo unspecified),4.598
19,O=C(CN1CCOC1=O)N1CCc2nnc(-c3ccccc3)n2CC1,3.396
20,Fc1ccc(-c2nnc(CN3CCOC(Cn4cncn4)C3)o2)cc1 (stereo unspecified),-1.88
21,Cc1cccc(C(=O)N2CCCN(CCCSCC#N)CC2)c1,95.07
22,Cc1cnc(N2C[C@@H]3CN(C4CCOC4)CCC[C@]3(C(=O)O)C2)nc1.O=C(O)C(F)(F)F (stereo partly specified),115.6
23,CCC(NC(=O)NCC(=O)Nc1ccc(F)cc1)c1ccncc1 (stereo unspecified),13.9
24,CN(Cc1nc(-c2ccco2)no1)C1CCCN(c2cccnn2)C1 (stereo unspecified),4.985
25,Cc1c(Cl)cccc1OCC(=O)NC1(C#N)CCSC1 (stereo unspecified),-5.269
26,CCN1CCN2CCCN(S(=O)(=O)c3cccc(F)c3)C2C1=O (stereo unspecified),4.508

row,SMILES,Percent Effect [%]
1,Cc1nn(C)c2c(NCc3ccccc3F)nc(C3CC3)nc12,-10.39
2,NC(=O)Cn1ccnc1C1CCCN(Cc2nc3ccccc3s2)C1 (stereo unspecified),1.02
3,CCOc1cc2c(cc1CN1CCC3(CCCNC3=O)C1)CCC2 (stereo unspecified),106.5
4,CCOc1ccccc1C(CC(=O)Nc1nc(C)cs1)NC(C)=O (stereo unspecified),0.8837
5,Cn1c(CO)cnc1SC1CCCN(c2ccccc2F)C1=O (stereo unspecified),-6.766
6,Cc1nn(CC(=O)N2CCC3(CN(C)C(=O)O3)C2)c(=O)c2ccccc12 (stereo unspecified),94.98
7,CSc1ccc(NCc2csc(CS(C)(=O)=O)n2)cc1F,19.87
8,COc1ccc(CN2CC[C@@]3(O)CCCC[C@H]3C2)cc1C(=O)O,-6.5
9,CN(C)C1CCC2(CCN(Cc3nccn3C)CC2)c2ccccc21.O=C(O)C(F)(F)F.O=C(O)C(F)(F)F (stereo unspecified),100.5
10,CC(C)C(C)NC(=O)CCN1C(=O)CCc2cc(F)ccc21 (stereo unspecified),-7.908
11,C/C(NC(=O)c1ccccn1)=C1\C(=O)C[C@@H]2[C@H]1C2(C)C,103
12,COc1ccc(CNC(Cc2ccsc2)c2ccc(C)cn2)cc1OC.Cl (stereo unspecified),112.1
13,Cc1cnn(C2CCCN(C(=O)c3ccn(C)c(=O)c3)C2)c1 (stereo unspecified),-5.065
14,CN(c1ccccc1)c1ccc(CC2CCCN(CCO)C2)nn1 (stereo unspecified),94.33
15,CCCn1c(SCC(N)=O)nnc1-c1csc2c1CCCC2,99.65
16,Cc1nn(C)c(C)c1CCn1cncc1-c1ccc2c(c1)CC(C)N2C.Cl (stereo unspecified),101.8
17,CN1CCN(c2ccc(NC(=O)c3cccs3)c(C(F)(F)F)c2)CC1,-12.21
18,CN(Cc1c(Cl)ccc2cccnc12)CC(C)(CO)CO,4.13
19,O=S(=O)(C1CC1)N1Cc2nccn2CC(Cn2cncn2)C1 (stereo unspecified),116.3
20,Cc1ccc(CN2CCN(c3ncnc4[nH]cnc34)CC2CCO)cc1 (stereo unspecified),-6.275
21,Cc1cnc(C(C)(C)NC(=O)NCc2ccon2)s1,-28.31
22,O=C1CCCN1CCCN1CCCC1Cn1cccn1 (stereo unspecified),2.247
23,Cc1cccc(C(=O)N2C[C@@H]3CCN(C(C)C)C[C@@H]3C2)c1.O=C(O)C(F)(F)F,-3.353
24,Cc1n[nH]c(CN2CCN(C(=O)C3CCC3)[C@@H]3CS(=O)(=O)C[C@@H]32)n1,-3.785
25,CCc1n[nH]c(C(=O)NCCn2ccnc2C)c1C,12.68
26,Fc1ccc(CN2CCOCC3(CCN(Cc4nccs4)C3)C2)cc1.O=C(O)C(F)(F)F.O=C(O)C(F)(F)F (stereo unspecified),2.438

row,SMILES,Percent Effect [%]
1,CS(=O)(=O)N1CCC(c2nccn2Cc2ccccn2)CC1,3.46
2,O=C(Cc1ccc2c(c1)OCCO2)NCCc1nnc2n1CCC2,-0.3257
3,CN1CCN([C@@H]2CCN(Cc3ccc4cc(F)ccc4n3)C[C@H]2O)CC1,-21.32
4,CCC(=O)NCCc1cc(N2CCN(C(C)=O)CC2)nc(C2CC2)n1,-11.66
5,O=C(Nc1ccccc1OCC1CCCCO1)c1ccc(O)nc1 (stereo unspecified),2.227
6,CCOc1ccc(NC(=O)C2OC(c3cccs3)=NN2C(C)=O)cc1 (stereo unspecified),122.8
7,COc1c(CNCc2cnn(C)c2)c(C(C)C)nn1C,-6.64
8,COCCn1ccnc1C1CCCN(C(=O)CSCC2CC2)C1 (stereo unspecified),-1.205
9,CCc1nc2n(n1)CC(NCc1noc(-c3ccccc3)n1)CC2 (stereo unspecified),-10.54
10,O=C(O)C1(n2ccc(-c3ccco3)n2)CCN(Cc2cccs2)CC1,77.42
11,Cc1cc(CN[C@@H](Cc2ccccc2)C(N)=O)c(C)s1,-7.626
12,Cc1ncncc1C(=O)N1CCCN(Cc2cnn(C(C)C)c2)CC1,-23.75
13,CN(CC(=O)Nc1cc(-n2nnnc2C2CC2)ccc1F)C1CCC1,-0.6608
14,Cn1ccc(-c2cc(C(=O)N3CCCCC3)c3ccccn23)n1,111.2
15,Cc1cc(C)cc(NC(=O)CN2CCCC(n3cncn3)C2)c1 (stereo unspecified),8.702
16,Cc1cccc(C(=O)N(CCCO)S(=O)(=O)c2cccs2)c1,-17.59
17,Cn1nnc2cc(C(=O)NS(=O)(=O)c3ccc(F)cc3)ccc21,-8.568
18,Cc1nc[nH]c1CN(Cc1ccccc1)C1CC(C)(C)NC(C)(C)C1.O=C(O)CC(O)(CC(=O)O)C(=O)O,106.8
19,COCC(=O)NC(c1ccc(Cl)cc1)c1noc(C)n1 (stereo unspecified),10.23
20,CCc1cnc(N2Cc3cnc(C(C)(C)C)nc3C2)nc1,-2.734
21,COc1ccc2c(c1)CC(NCCCn1cc(C)cn1)CC2 (stereo unspecified),28.69
22,COc1cc(C)sc1C(=O)N1CC(c2cccnc2)C1,-11.08
23,CN1CCN([C@@H]2CN(C(=O)CCOc3ccccc3)C[C@H]2O)CC1,98.51
